# Rv3671c inh: inhibitors of M. tuberculosis serine protease Rv3671c; inhibition, % at 5.96 µM; 320,000 tested, 0.048% active; AID 2606; in the data active = inhibition above about 38%;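 also: extracellular domain of Rv3671c used as enzyme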
# Target sequence (P9WHR9 whole entry, looked up, the tested form may be a part): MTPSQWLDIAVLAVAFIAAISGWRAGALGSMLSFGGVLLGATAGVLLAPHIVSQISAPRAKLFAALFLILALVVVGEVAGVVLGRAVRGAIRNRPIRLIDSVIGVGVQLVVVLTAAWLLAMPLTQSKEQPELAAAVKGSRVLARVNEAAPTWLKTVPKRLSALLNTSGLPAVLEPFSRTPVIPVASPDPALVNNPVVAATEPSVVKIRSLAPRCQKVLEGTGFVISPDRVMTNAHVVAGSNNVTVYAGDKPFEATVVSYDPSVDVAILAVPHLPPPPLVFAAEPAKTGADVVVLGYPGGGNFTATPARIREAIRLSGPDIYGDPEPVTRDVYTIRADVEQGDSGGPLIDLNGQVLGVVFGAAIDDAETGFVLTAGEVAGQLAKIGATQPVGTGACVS
# Mtb BioA inh: blocks M. tuberculosis BioA enzyme activity; purified M. tuberculosis BioA enzyme, plate reader; inhibition, % at 9.99 µM; 360,000 tested, 0.096% active; in the data active = inhibition above about 40%; inconclusive = no clear call, values can overlap the other calls
# Mtb FBA inh: Mtb fructose-bisphosphate aldolase inhibition; inhibition, % at 1 µM; P9WQA3; 360,000 tested, 2.3% active; purified M. tuberculosis FBA, fluorescence read-out
# FadD28 binding: blocks FadD28 binding to the bisubstrate probe. fluorescence polarization. 360,000 tested, 0.22% active. inhibition, % at 12.5 µM; in the data active = inhibition above about 8.5%, passing the limit was not always enough; inconclusive = no clear call, values can overlap the other calls
# GDH-TPI counter-1: GDH-TPI coupled enzyme inhibition counter-screen; GDH-TPI coupled enzyme counterscreen, NADH absorbance; inhibition, % at 4.8 µM; 360,000 tested, 1.2% active; AID 588335; in the data active = inhibition above about 30%
# Mtb FBA inh conf: Mtb FBA inhibition, confirmed; shares compounds with Mtb FBA inh; purified M. tuberculosis FBA, fluorescence read-out; inhibition, % at 1 µM; 5,600 tested, 78% active
# GDH-TPI counter-2: GDH-TPI inhibition counter-screen for FBA inhibitors; shares compounds with Mtb FBA inh; GDH-TPI coupled enzyme counterscreen, fluorescence; inhibition, % at 1 µM; 5,600 tested, 81% active; AID 652141; in the data active = inhibition above about 10%
# GDH-TPI DR: GDH-TPI dose response counter-screen for Mtb FBA | GDH-TPI coupled enzyme assay, fluorescence, artifact counterscreen | IC50, µM | 170 tested, 79% active | shares compounds with Mtb FBA inh; call rule not given here
# Numbers stand for hits; . = inactive; ? = inconclusive; / = no result given; + = active, no number. Compounds with a hit are over-represented: about 3% of the library has one in this group of screens. Rule as the data show it, unless noted: active = inhibition above about 27%; inactive = the rest.
SMILES,Rv3671c inh,Mtb BioA inh,Mtb FBA inh,FadD28 binding,GDH-TPI counter-1,Mtb FBA inh conf,GDH-TPI counter-2,others
COc1ccc2c(c1OC)C(=O)OC2CC(=O)c1ccc(O)cc1 (stereo unspecified),.,.,.,.,.,/,/,
CCCC(C(=O)Nc1ccc2c(C)cc(=O)oc2c1)c1ccccc1 (stereo unspecified),.,.,28,.,.,.,.,GDH-TPI DR=2.8
CC(=O)Nc1cccc(-c2cn3ccc(C)cc3n2)c1,.,/,50,.,.,+,+,
CC(=O)/C(N=Nc1nc2c([nH]1)c(=O)n(C)c(=O)n2C)=C(\C)O,.,/,.,.,.,/,/,
CC(Oc1cc2oc(=O)c3c(c2cc1Cl)CCC3)C(=O)N1C[C@H]2C[C@@H](C1)c1cccc(=O)n1C2 (stereo partly specified),.,.,37,.,.,124,111,
CCOC(=O)c1ccc(NC(=O)C(=O)NCCc2ccc(OC)cc2)cc1,.,/,50,.,.,116,106,
O=c1oc2c3c4c(cc2c2c1CCC2)OCCN4CCC3,.,.,97,.,.,79,58,
CCc1cc(=O)oc2c(C)c(OC(C)C(=O)NCCCN3CCOCC3)ccc12 (stereo unspecified),.,.,.,.,.,/,/,
CCOC(=O)N1CCC(NC(=O)c2cc3cc4cc(OC)ccc4nc3o2)CC1,.,.,86,.,.,.,.,
CC(C)NC(=O)N(C)C[C@@H]1Oc2ccc(NC(=O)C3CC3)cc2C(=O)N([C@H](C)CO)C[C@@H]1C,/,.,/,/,/,/,/,
CCCn1nc2cc(C(=O)NCC34CC5CC(CC(C5)C3)C4)ccc2c1OCC,.,.,29,.,.,.,.,
COCC(=O)N(C)C[C@H]1Oc2cc(C#Cc3cccnc3)ccc2S(=O)(=O)N([C@H](C)CO)C[C@@H]1C,/,.,/,/,/,/,/,
CC12CCC(C(=O)N(NC(=O)c3cc(Cl)ccc3O)C1=O)C2(C)C (stereo unspecified),.,.,44.2,.,.,.,.,
CCc1cc(=O)oc2cc(OC3CCCCC3=O)ccc12 (stereo unspecified),.,.,53,.,.,192,164,
Cc1c(CC(=O)NCCC(C)C)c(=O)oc2cc3c(cc12)CCC(C)(C)O3,.,.,42,/,.,90,71,
O=C(CN1CCOCC1)NN=Cc1ccc([N+](=O)[O-])o1,/,.,.,.,.,/,/,
C[C@@H]1CN([C@@H](C)CO)C(=O)Cc2cc(NS(=O)(=O)c3cn(C)cn3)ccc2O[C@H]1CN(C)Cc1ccc(C(=O)O)cc1,/,.,/,/,/,/,/,
CN1C(=O)c2cc(NC(=O)Cc3ccccc3)ccc2OC[C@@H]2O[C@H](CC(=O)O)CC[C@H]21,/,.,/,/,/,/,/,
CCCN1C(=O)c2ccccc2NC1c1ccc(C)cc1 (stereo unspecified),.,/,78,.,.,.,.,
CCN1CCSc2ccc(C(=O)NCc3cc(Br)ccc3OC)cc21,.,.,37,.,.,102,76,
O=C(NCc1ccccc1)[C@H]1[C@H](CO)[C@H]2Cn3c(cccc3=O)[C@@H]1N2,/,.,/,/,/,/,/,
Cc1noc(C)c1NC(=O)N[C@@H]1C=C[C@@H](CC(=O)N2CCN(C)CC2)O[C@@H]1CO,/,.,/,/,/,/,/,
COc1ccc(-c2ccc(C(=O)O)c(=O)[nH]2)cc1,.,/,71.2,.,.,105.6,81.4,
Cc1ccc(-c2cc(C(F)F)nc(S(C)(=O)=O)n2)cc1,.,.,34,.,.,112,86,
COc1ccc(-c2cc(-c3ccccc3)c(C#N)c(SCC(=O)O)n2)cc1,.,.,47,.,.,.,.,GDH-TPI DR=2.5
SMILES,Rv3671c inh,Mtb BioA inh,Mtb FBA inh,FadD28 binding,GDH-TPI counter-1,Mtb FBA inh conf,GDH-TPI counter-2,others
CCC(=O)N[C@@H]1CC[C@@H](CCn2cc(-c3cccc(OC)c3)nn2)O[C@@H]1CO,/,.,/,/,/,/,/,
Cc1ccc(S(=O)(=O)Oc2ccc(C3C4=C(CCCC4=O)N(CCC(=O)O)C4=C3C(=O)CCC4)cc2Cl)cc1,.,/,110,.,.,.,.,
Nc1nc(N)c2nc(CNc3ccc(C(=O)NC(CCC(=O)O)C(=O)O)cc3)cnc2n1 (stereo unspecified),.,/,/,/,/,/,/,
NC(=S)N/N=C/c1ccc2cccc(OCc3ccccc3)c2n1,.,.,40,.,.,47,37,
COCC#Cc1cnc2c(c1)C(=O)N([C@H](C)CO)C[C@H](C)[C@@H](CN(C)C(=O)c1cccc(F)c1)O2,/,.,/,/,/,/,/,
CN1CN(C)c2cccc3cccc1c23,.,.,98,.,.,48,40,
CC(C)(C)NC(=O)C[C@H]1C[C@H](C(=O)N2CCOCC2)[C@@]2(C)c3[nH]c4cc(-c5ccco5)ccc4c3CCN2C1=O,/,.,31,.,.,50,45,
O=C(COc1cc2oc(=O)c3c(c2cc1Cl)CCCC3)N1C[C@H]2C[C@@H](C1)c1cccc(=O)n1C2,.,.,35,.,.,122,87,
CN1C(=O)c2cc(NC(=O)c3cccc(F)c3)ccc2OC[C@@H]2O[C@@H](CC(=O)Nc3ccccc3)CC[C@H]21,/,.,/,/,/,/,/,
O=C1CSC(=S)N1/N=C/c1cc(Br)ccc1O,.,/,/,/,/,/,/,
C[C@@H]1CN([C@H](C)CO)C(=O)c2cc(NS(=O)(=O)c3ccc(F)cc3)ccc2O[C@@H](C)CCCCO[C@@H]1CN(C)S(=O)(=O)c1ccccc1,/,.,/,/,/,/,/,
CCC(=O)N1C[C@@H](C)[C@H](OC)CN(C)C(=O)c2cc(NC(=O)Nc3ccccc3)ccc2OC[C@H]1C,/,.,/,/,/,/,/,
CCOCCCNC(=O)C(NC(=O)c1ccccc1O)c1ccc(C)cc1 (stereo unspecified),.,/,41.7,.,.,+,168.7,
COc1cccc(/C=C/C(=O)OCC(=O)NC2CC2)c1,.,.,28,.,.,.,.,
Cc1csc(SCC(=O)N(C)CC(=O)Nc2ccc(F)cc2)n1,.,/,28,.,.,29,13,
COc1ccc2nc(/C=N/NC(=O)[C@@H]3CCCN3C(=O)OC(C)(C)C)ccc2c1,.,.,99.1,.,.,54.0,45.9,
C[C@@H]1CN([C@@H](C)CO)C(=O)c2cc(C#CCC3CCCC3)cnc2O[C@H]1CN(C)S(=O)(=O)c1cccs1,/,.,/,/,/,/,/,
CCCCNC(=O)Nc1nnc(-c2ccc(OCC)cc2)o1,.,.,29.0,.,.,70.0,40.5,
O=S(=O)(c1ccccc1)c1nc(-c2ccccc2)oc1N1CCCCC1,.,.,.,.,.,/,/,
O=C(O)c1cc(S(=O)(=O)Nc2ccccc2C(=O)O)ccc1O,.,.,28.7,.,.,.,.,GDH-TPI DR=.
COc1ccc2cc(OC)c(C(=O)N3CCOCC3)cc2c1,.,/,36,.,.,.,.,
CCOC(=O)/C(=C\c1c[nH]c2ccccc12)NC(C)=O,.,.,.,.,.,/,/,
COc1cc2sc3cc(NCc4ccc(C)o4)ccc3c(=O)c2cc1OC,.,.,33,.,.,131,126,
CC(=O)NC(=O)Nc1sc(=S)n(C)c1C,.,.,.,.,.,/,/,
CCCCCCSc1cc(-c2nc3ccc(C)cn3c2NCCCC)ccc1OC,.,.,28,.,.,139,107,
